Bioassay records (PubChem)
VACV mCherry inh: inhibitors of vaccinia virus infection (mCherry reporter signal) | Potency, µM (doses to about 36.5 µM), for inactives: top-dose activity change, negative = inhibition, most hits filed as inhibitors | Vaccinia virus mCherry reporter infection, fluorescence | 310,000 tested, 0.63% active; calls by dose curve; tested in A549 cells; note: potency is the fitted concentration of half-maximal effect; nearly all actives have a fitted effect of over 35% in size
Vaccinia Venus: inhibitors of vaccinia virus (Venus reporter) | Vaccinia virus Venus reporter expression, fluorescence | Potency, µM (series often up to 36.5 µM), for inactives: at the top dose activity change, negative = inhibition, most hits filed as inhibitors | 330,000 tested, 0.46% active | AID 720580; calls by dose curve; tested in A549 cells; note: potency is the fitted concentration of half-maximal effect; nearly all actives have a fitted effect of over 30% in size
HCV inhibitor: blocks hepatitis C virus; 340,000 tested, 3.4% active; Huh7.5.1 HCVcc-Cre infection, luciferase reporter, 44 h; Potency, µM (top dose mostly 41.8 µM), inactives show at the top dose activity change, negative = inhibition, most hits filed as inhibitors; active = well fitted inhibition curve with a large enough effect; inconclusive = small, poorly fitted or top-dose-only effect, or another doubt; inactive = no such curve, though single readings can be large or run the other way; note: potency is the fitted concentration of half-maximal effect
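Infectious HCVcc-Cre (~0.5 moi) was added to cells just after compound, with cells seeded 4 h earlier at 1,000 per well. Luciferase activity after 44 h culture reported infection; substrate was incubated 15 min at room temperature before reading.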
LASV entry inh: inhibitors of Lassa virus binding or cell entry | 300,000 tested, 1.2% active | Lassa virus pseudotype entry inhibition, cell reporter | Potency, µM (titrated, usually from 37.9 µM), for inactives: top-dose activity change, negative = inhibition, usual class: inhibitors | AID 540256; calls by dose curve; tested in HEK293 cells; note: potency is the fitted concentration of half-maximal effect; nearly all actives have a fitted effect of over 50% in size
MARV entry inh: inhibitors of Marburg virus binding or cell entry | Marburg virus pseudotyped entry inhibition, cell reporter | Potency, µM (doses to about 37.8 µM), inactives show at the highest dose activity change, negative = inhibition, actives largely listed as inhibitors | 300,000 tested, 1.8% active; calls by dose curve; tested in HEK293 cells; note: potency is the fitted concentration of half-maximal effect
HCMV antiviral: blocks human cytomegalovirus replication; HFF cells, HCMV-luciferase reporter, 72 h; active compounds read low; activity change, negative = inhibition, % at 57.5 µM; 410,000 tested, 4.5% active; in the data active = activity change below about -60%; inconclusive = no clear call, values can overlap the other calls; inactive = above about -39%
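Cell-based, HFFs, 1000 cells/well, 16 h 37C; cpds in DMSO + HCMV-luc, MOI 1 PFU/cell; 72 h 37C; OneGlo luminescence after 5 min RT; norm. to buffer vs Salinomycin 10uM.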
* hit, by the source's call; i = inactive; ? = inconclusive; . = no result shown; ! = not active in a repeat; [ ] = remark or other dose. Hits are enriched below; roughly 7.8% of the tested compounds scored in any of these assays. % is set by controls: 0 for no effect and ±100 for the full control effect.

SMILES	VACV mCherry inh	Vaccinia Venus	HCV inhibitor	LASV entry inh	MARV entry inh	HCMV antiviral
O=C(C[n+]1ccccc1Cl)c1ccc(O)c(O)c1	40.8%	-5.3%	.	.	.	.
COc1c(N2CCN(C(=S)NCc3ccccc3)C(C)C2)c(F)cc2c(=O)c(C(=O)O)cn(C3CC3)c12 (stereo not given)	.	12.6µM*	10µM*	11.1%	-23.0%	-67.3*
CCc1nn(CCCC(=O)N2CCN(c3cc(Cl)ccc3C)CC2)c(=O)c2cc3occc3n12	-17.1%	-18.1%	.	-13.9%[46.1 µM]	13.4%[46.1 µM]	-29.0
CC(C)CC1Nc2ncnc(N3CCOCC3)c2N(Cc2ccc(Cl)cc2)C1=O (stereo not given)	-4.1%	-16.3%	-12.9%	.	.	-101.3*!
CC(C)(C)c1csc(NC(=O)CSc2nc3ccccc3c(=O)[nH]2)n1	.	.	14.6%	8.5%	-5.2%	-106.9*
CC(=O)O[C@]1(C(C)=O)CC[C@H]2[C@@H]3C[C@H](C)C4=CC(=O)CC[C@]4(C)[C@H]3CC[C@@]21C	-6.1%	-21.0%	?	?	-40.8%	56.1
Cc1c2cnn(CC(=O)N3CCN(c4ccccc4)CC3)c(=O)c2c(C)n1Cc1ccc(F)cc1	-11.1%	-18.0%	.	-5.4%[46.1 µM]	-2.5%[46.1 µM]	-8.7
CCCN(CCC)C(=O)Cn1c(=O)n(-c2ccc(C)c(C)c2)c(=O)c2c3c(sc21)CCCCC3	-19.1%	-16.8%	.	?	19.6%[46.1 µM]	4.6
Cc1noc(C)c1COc1ccccc1C(=O)N1CCN(S(=O)(=O)c2ccc(F)c(F)c2)CC1	.	.	14.9%	.	.	-4.6
CC(=O)c1ccc2noc(-c3cccc(F)c3)c2c1	i	-15.4%	2.24µM*	-19.7%	-29.9%	?
CCOC(=O)C(Cc1ccccc1)(Nc1ccccc1)C(O)c1ccc([N+](=O)[O-])cc1 (stereo not given)	.	.	.	.	.	22.7
COc1ccccc1CCNC(=O)C(=O)NCC(c1ccco1)S(=O)(=O)c1cccs1 (stereo not given)	-5.8%	-11.9%	.	-0.2%[46.1 µM]	.	-4.9
Cc1ccc2c(c1)-c1c(ssc1=S)C(C)(C)N2C(=O)CSc1nncn1C	.	-25.6%	10µM*	?	?	-2.6
Cc1cc(=O)c2cc(Cl)ccc2[nH]1	-11.3%	-15.2%	-11.9%[8.37 µM]	.	.	-63.4*
CCOc1ccccc1NC(=O)c1sc2nc3n(c(=O)c2c1C)CCCCC3	-14.1%	-14.7%	.	3.2%[46.1 µM]	.	7.1
Nc1nc(Cl)c(C=O)c(N2CCCCC2)n1	-6.6%	-0.4%	10µM*	?	-0.7%[46.1 µM]	?
Cc1sc(N/N=C/c2cccs2)nc1-c1ccccc1	-23.7%	-13.3%	?	?	7.94µM*	?
Cn1c(NC(=O)C[n+]2cc(-c3ccc(Cl)cc3)n3c2CCC3)cc(=O)n(C)c1=O	i	-21.6%	6.1%	5.3%	-16.4%	-77.0*
Clc1ccc(CN2CCC(c3ccccc3)CC2)cc1	-7.8%	-17.4%	-3.1%	.	.	-103.2*
Cc1ccc(N2C(=O)c3ccccc3NC2(C(=O)O)c2ccccc2)cc1Cl (stereo not given)	.	.	4.9%	.	.	-98.4*
Cc1cc(C)cc(NC(=O)CN2C(=O)CSc3ccc(S(=O)(=O)N4CCCC4)cc32)c1	5.1%	-5.2%	.	-1.3%[46.1 µM]	.	15.7
COc1ccc(NC(=O)Cn2c(=O)n(Cc3ccco3)c(=O)c3cc(OC)c(OC)cc32)cc1	2.1%	5.3%	.	?	11.0%[46.1 µM]	-97.0*
Cc1ccc(Nc2nc(NCCO)c3ccccc3n2)cc1C	-15.4%	?	12.6µM*	17.0%[46.1 µM]	?	37.0
COc1ccc(S(=O)(=O)N2CCN(Cc3nc4ccc(C)cc4o3)CC2)cc1Cl	-12.7%	-2.1%	.	12.1%[46.1 µM]	.	-15.3
O=C(NCC(c1ccc(Cl)cc1)N1CCCCC1)c1ccc(F)cc1 (stereo not given)	i	-7.2%	.	-25.6%[46.1 µM]	2.82µM*	3.1
Cc1ccc(C)c(CN2CCC(CNC(=O)Nc3ccc(Br)cc3F)CC2)c1	?	?	?	?	4.47µM*	-78.5*!
CCN(C(=O)Cn1ncc2c(=O)oc3ccccc3c21)c1ccccc1F	-8.9%	0.8%	.	-1.5%[46.1 µM]	?	5.8
CC(C)(C)c1csc(NC(=O)Cn2cnc3ccccc3c2=O)n1	i	-7.3%	14.1µM*	-2.3%	-10.0%	36.7
OCCCNc1nc(-c2ccc(Cl)cc2)nc2ccccc12	.	.	12.6µM*	.	.	28.4
